A selection: hits, their analogues and other compounds. The true share with any hit is near 5.4%.
NR0B1 inh: inhibitors of human orphan nuclear receptor DAX1 (NR0B1); P51843; 340,000 tested, 0.99% active; HEK293 Gal4-DAX1 luciferase reporter, luminescence; AID 504766; inhibition, % at 6.75 µM;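 active = inhibition above the mean over all tested compounds plus 3 SD, cut at about 4.2% in these data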;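 also: 0% = DAX1-transfected cells with DMSO and 100% = empty-vector control cells with DMSO; inhibition shows as a rise in luminescence from relieved DAX1 repression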
FXN GAA850 act: increases GAA850 frataxin promoter reporter activity. activation, % at 6 µM. 360,000 tested, 0.56% active. HEK293 lucGAA850 FXN promoter luciferase reporter, 24 h; percent of 10 µM SAHA response;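 active = activation above the average of all compounds screened plus 3 SD, cutoff fixed separately per campaign, cut at about 7.5% in these data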;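 also: 0% = DMSO wells and 100% = 10 µM SAHA wells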
AHR act: activates the human aryl hydrocarbon receptor; P35869; AHR-responsive luciferase reporter cells, luminescence; activation, % at 5 µM; 320,000 tested, 2.5% active; in the data active = activation above about 47%;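 also: 0% = vehicle wells and 100% = reference agonist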
Target sequence (P35869 whole entry, looked up): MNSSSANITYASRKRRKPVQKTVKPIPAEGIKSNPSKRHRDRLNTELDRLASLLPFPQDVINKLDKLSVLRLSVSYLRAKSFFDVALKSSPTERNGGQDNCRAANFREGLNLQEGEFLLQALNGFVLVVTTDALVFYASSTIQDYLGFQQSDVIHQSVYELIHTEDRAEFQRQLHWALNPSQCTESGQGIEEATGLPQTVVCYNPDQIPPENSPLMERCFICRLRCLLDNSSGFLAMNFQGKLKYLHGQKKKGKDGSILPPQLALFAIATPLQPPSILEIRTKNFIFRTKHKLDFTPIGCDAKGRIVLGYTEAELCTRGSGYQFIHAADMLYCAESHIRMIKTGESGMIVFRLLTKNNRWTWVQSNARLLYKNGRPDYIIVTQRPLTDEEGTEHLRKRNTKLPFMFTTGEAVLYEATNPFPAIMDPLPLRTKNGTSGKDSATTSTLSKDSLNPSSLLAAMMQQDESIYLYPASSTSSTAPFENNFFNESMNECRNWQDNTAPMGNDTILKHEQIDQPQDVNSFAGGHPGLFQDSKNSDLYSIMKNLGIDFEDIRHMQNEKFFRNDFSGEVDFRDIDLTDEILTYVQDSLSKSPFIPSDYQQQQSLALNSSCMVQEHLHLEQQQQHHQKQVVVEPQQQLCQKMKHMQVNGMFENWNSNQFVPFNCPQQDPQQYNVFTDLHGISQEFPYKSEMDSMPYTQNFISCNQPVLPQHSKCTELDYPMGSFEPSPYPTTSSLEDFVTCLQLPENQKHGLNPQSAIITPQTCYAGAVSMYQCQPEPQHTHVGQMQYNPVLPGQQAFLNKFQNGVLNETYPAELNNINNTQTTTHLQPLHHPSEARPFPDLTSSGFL
HSF1 inhib: HSF1 inhibition. NIH3T3-HGL HSE-luciferase, MG132-induced, luminescence 8 h; stronger effect = lower value. activity change, negative = inhibition, % at 7.5 µM (by protocol). 300,000 tested, 0.77% active;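 active = more than half of replicate wells show activity change below -50%, luminescence cut by over half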;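 also: luciferase reports HSF-1 transcriptional activity via heat shock element; 0% = median of DMSO wells and -100% = zero luminescence signal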
HSF-1 act: increases HSF-1 driven luciferase reporter signal | NIH3T3-HGL HSF-1 luciferase reporter, MG132, 8 h; 100% = twice DMSO control signal | activation, % at 9 µM | 300,000 tested, 1.7% active | AID 504408;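 active = mean replicate activation of at least 50% with a set share of replicates each reaching 50%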;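 also: 0% = median of the neutral control wells and 100% = twice that signal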
* marks the source's active call; other numbers are inactive results; ? = inconclusive; . = not tested or not shown.

SMILES	NR0B1 inh	FXN GAA850 act	AHR act	HSF1 inhib	HSF-1 act
Cc1cccc(S(=O)(=O)NC(=O)C2(C)CCN2C(=O)Cc2ccccc2)c1 (centres undefined)	.	0	.	.	.
CC(C)n1c(O)c(/C=C2\C=NN=C2c2ccccc2)sc1=S	1	-1	64*	1	1
CCOC(=O)C(Nc1ccc2ccccc2c1)C(=O)OCC	0	2	37	42	59*
CCOc1ccc(-n2c(=O)c3c4c(sc3n(CC(=O)NCCCOC)c2=O)CCCCC4)cc1	-1	3	1	-8	-9
Cc1c(/C=N/NC(=O)c2ccc(O)cc2)c2ccccn2c1C(=O)c1ccc(F)cc1	1	-3	4	-4	-8
Cc1cccc(C)c1OCc1nc2ccccc2c(=O)n1/N=C/c1ccc(OCC(=O)O)cc1	-1	1	6	22	53*
O=C1C(Cl)=C(Nc2ccc3cn[nH]c3c2)C(=O)c2ccccc21	-4	-14	70*	-90*	-89
COc1ccc(CC(=O)NNC(=O)c2nn(Cc3ccccc3)c(=O)c3ccccc23)cc1OC	5.1*	-1	0	-3	-3
CCOc1ccc(CCNC(=O)c2nn(C)c3c2CS(=O)(=O)c2ccccc2-3)cc1	0	0	6	-53*	-62
Cc1ccc(COn2c(-c3ccc(Cl)cc3)nc3ccc([N+](=O)[O-])cc32)cc1	4.7*	5	4	-2	-5
CC(C)(C)c1ccc(S(=O)(=O)/N=C2\C=C(NS(=O)(=O)c3ccccc3)C(=O)c3ccccc32)cc1	0	6	54*	17	39
COc1cc(/C=N/N2C(=O)c3ccccc3NC2(C)c2cccc([N+](=O)[O-])c2)cc(Br)c1O (centres undefined)	0	2	2	44	56*
Nc1nc2ccccc2n1/N=C/c1ccc2c(c1)OCO2	.	4	15	22	40
CCc1ccccc1N(CC(=O)N1CCCC1)S(C)(=O)=O	0	0	-1	-56*	-65
O=C(Nc1nccs1)c1ccc(-c2ccccc2Cl)o1	3	5	54*	21	61*
COc1ccc(-n2c(SCC(=O)NCC3CCCO3)nc3ccccc3c2=O)cc1Cl (centres undefined)	0	-3	.	.	.
CN(C)C(CNC(=O)C1CCN(S(=O)(=O)c2cc(Cl)ccc2Cl)CC1)Cc1ccccc1 (centres undefined)	0	0	.	.	.
COc1ccc(NC(=S)/N=C(\N)Nc2nc(C)c3ccc(C)cc3n2)cc1	-1	0	55*	-15	-25
COc1ccc(C(=O)Nn2c(SCC(=O)NCc3ccco3)nc3ccccc3c2=O)cc1	-3	-7	-2	-75*	-76
NC(=O)c1nsc(C(=O)N(Cc2ccccc2Cl)C(C(=O)NCC2CCCO2)c2ccc(O)cc2)c1N (centres undefined)	-1	0	.	0	8
COc1cc(/C=N/NC(=O)c2cc(-c3cccs3)nc3ccccc23)ccc1O	-1	-1	10	-3	-9
O=C(CCCCn1ccc(=O)[nH]c1=O)Nc1ccc(C(=O)O)c(O)c1	1	2	.	.	.
N#CCCCC#Cc1ccc2c(c1)COc1c3ccccc3nn1-2	-2	-4	-9	-64*	-69
O=C(O)c1ccc(N=Nc2c(O)[nH]c3cc(Cl)ccc23)cc1	6.4*	9.8*	30	6	-3
COc1cc(OC)cc(-c2nnc(SCC(=O)N3CCOCC3)o2)c1	0	0	22	3	-7
SMILES	NR0B1 inh	FXN GAA850 act	AHR act	HSF1 inhib	HSF-1 act
Cc1ccc(/C=C2\C(=O)Nc3ccccc32)o1	1	2	22	2	8
CCCCCCn1c(=O)n2n(c1=O)C[C@]1(OC(=O)Nc3c(C)noc3C)CN(S(=O)(=O)c3ccc(C)cc3)C[C@]1(O)C2	-1	-4	.	.	.
CC(=O)c1ccc(N(CC(=O)NC2CCCCC2)C(=O)c2csnn2)cc1	0	0	1	-6	3
Cc1cccc(/C=C2\CCC(=C3SCCCS3)C2=O)c1	-4	-5	-4	-22	-26
COc1ccc(-c2noc(-c3ccoc3C)n2)cc1	7.5*	4	26	45	?
CCC1(C(=O)OC)CCc2c(cc(OC)c3ccccc23)C1=O (centres undefined)	0	1	54*	-7	12
CCCCNC(=O)Nc1ccc(C2SCCS2)cc1	.	2	9	47	69*
Cc1ccc(S(=O)(=O)NN=C(c2ccccc2)c2cccs2)cc1	1	-2	.	.	.
Cc1ccc(C)c2[nH]c(=O)c(CN(Cc3ccco3)C(=S)NCC3CCCO3)cc12 (centres undefined)	1	1	8	57	77*
O=C(Cc1cccc(NC(=O)C2CCCN(C(=O)C3CCCC3)C2)c1)Nc1ccc(C(=O)N2CCOCC2)cc1 (centres undefined)	3	0	.	.	.
O=Cc1c(-c2ccc(F)cc2)nc2ccccn12	0	2	70*	4	12
COC(=O)c1c(C)[nH]c(C(=O)/C=C/c2cccc(Cl)c2)c1C	-1	4	8	267	356*
CCCC1CCC(C(=O)Nn2cnc3ccccc3c2=O)CC1 (centres undefined)	0	4	-1	-12	9
Cc1ccc(/C=N/N2CCOCC2)s1	5.6*	4	6	6	23
COc1cc(/C=C/C(=O)OCC(=O)N(C)C2CCS(=O)(=O)C2)ccc1OC(F)F (centres undefined)	0	2	3	0	7
CCOCCOc1cc(NCc2ccccc2)c2ncn(C(C)C)c2c1	-1	0	.	.	.
Cc1ccc(C(=O)Nc2sc3c(c2C#N)CCCCC3)cc1C	1	5	71*	6	-9
CCn1ncc(Br)c1C(=O)Nc1ccc(F)cc1F	0	2	5	17	47
Cc1nnc(-c2cnn(C)c2N)n1CCCN(C)C	0	1	14	1	9
CCN1CCN(C(=O)C2CCN(S(=O)(=O)c3ccc(SC)cc3)CC2)CC1	-1	1	0	-2	-5
COc1ccc(-c2coc3c(C(=O)N4CCN(C)CC4)cccc23)c(C)c1	.	0	.	.	.
Cc1ccc(S(=O)(=O)NC(=O)Nc2ccc(C)cn2)cc1	1	2	6	25	69*
Cc1n[nH]c2ccc([N+](=O)[O-])cc2c1=O	1	-1	.	.	.
CC(=O)Nc1ccc2c(c1)[nH]c(=O)c1ccccc12	4.6*	1	.	.	.
Cc1ccc(Cn2ncc3c(N4CCN(c5ccc(C)cc5)CC4)ncnc32)cc1	-1	1	5	28	38
SMILES	NR0B1 inh	FXN GAA850 act	AHR act	HSF1 inhib	HSF-1 act
Cc1nnc(NC(=O)c2nc(S(=O)(=O)Cc3ccccc3C)ncc2Cl)s1	1	-12	1	-77*	-83
Cc1ccc(NC(=O)CCSc2ccccn2)cc1	4.2*	3	2	20	26
CC(/C=N/NC(=O)c1cccs1)=C\c1ccccc1	2	4	0	28	43
COc1ccc(CCNC(=O)[C@@H](NC(=O)N2CC(=O)Nc3ccccc32)C(C)C)cc1OC	1	-1	0	-10	7
O=C(Nc1cccc(C(=O)Nc2ccc(F)cc2F)c1)c1ccccc1	7.2*	1	1	2	8
Cc1nc2[nH]c(=S)[nH]c(=O)c2nc1C	2	0	.	.	.
O=C(c1ccco1)N1CCN(c2nc3ccsc3c(=O)s2)CC1	5.1*	4	-1	8	18
CCOc1ccc2[nH]c(=O)c(CN(Cc3ccco3)C(CC)c3nnnn3Cc3ccccc3)cc2c1 (centres undefined)	1	3	18	7	15

Compound activity: PubChem, several laboratories
